# CD40 NFkB inh: CD40 pathway inhibition in BL2 cells | BL2 NF-kB luciferase reporter, CD40L-induced, 4 h | 0.94% of 83,000 active | AID 1053188 | inhibition, % at 10 µM;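 active means mean inhibition of at least 50% with a set share of replicates also reaching that level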;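 further: 0% = neutral control wells and 100% = IKK inhibitor VII at 50 µM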
# An asterisk follows results filed as active; [ ] = remark or other dose. This is one part of a sample in which hits are shown more often than they occur.
SMILES,CD40 NFkB inh
CO[C@@H]1CN(C)C(=O)c2cc(NC(=O)Nc3cccc(Cl)c3)ccc2OC[C@H](C)N(C(=O)Nc2c(C)noc2C)C[C@@H]1C,2.8[25 µM]
O=C(NCCCn1ccnc1)c1ccc2nccnc2c1,13.4
C[C@@H]1CCCCO[C@@H](CN(C)S(=O)(=O)c2ccccc2)[C@H](C)CN([C@@H](C)CO)C(=O)c2cc(NS(=O)(=O)c3ccc(Cl)cc3)ccc2O1,21.5
Cc1noc(C)c1NC(=O)Nc1ccc2c(c1)CC(=O)N([C@@H](C)CO)C[C@H](C)[C@@H](CN(C)S(=O)(=O)c1cccs1)O2,-12.3[25 µM]
C[C@@H]1CCCCO[C@H](CN(C)Cc2ccc(C(F)(F)F)cc2)[C@H](C)CN([C@@H](C)CO)C(=O)c2cc(NS(=O)(=O)c3ccc(Cl)cc3)ccc2O1,30.6
COC(=O)[C@H]1[C@H](CO)[C@H]2Cn3c(ccc(-c4ccncc4)c3=O)[C@H]2N1Cc1ccccc1F,-3.3[25 µM]
N#C[C@@H]1[C@H](c2ccc(C#Cc3ccccc3F)cc2)[C@@H](CO)N1C(=O)C1CCCC1,94.2*
COc1cccc(-c2ccc3c(c2)[C@@H]2[C@@H](CCN2C(=O)NC2CCCCC2)[C@H](CO)N3C)c1,19.2
CN1c2ccc(-c3cccc(F)c3)cc2[C@H]2[C@H](CCN2C(=O)C2CC2)[C@H]1CO,52.8*
CC(C)NC(=O)N1[C@H](C(=O)N2CCOCC2)[C@@H](CO)[C@@H]2Cn3c(ccc(-c4ccc(F)cc4)c3=O)[C@@H]21,-21.8[25 µM]
COc1ccc(NC(=O)Nc2ccc3c(c2)C(=O)N([C@@H](C)CO)C[C@H](C)[C@@H](CN(C)C(=O)Nc2ccc(F)cc2)OCCCC[C@H](C)O3)cc1,-0.3
c1cc(CN2[C@@H]3CNC[C@H]2C3c2ccc(-c3ccncc3)cc2)cc(-c2ccncc2)c1 (stereo partly specified),-10.8
Cc1cc(C)cc(N2C(=O)CC(Sc3nnnn3-c3ccccc3)C2=O)c1 (stereo unspecified),98.7*
COc1ccc(-c2cc(-c3ccccc3)c(-c3ccccc3)nn2)cc1,-16.3
CCCNC(=O)N1[C@H](C#N)[C@@H](c2ccccc2-c2ccc(C)cc2)[C@@H]1CO,3.7[25 µM]
OCc1ccc(O)c2ncccc12,29.4
CC(C)C(=O)NC(c1ccco1)c1ccc2cccnc2c1O (stereo unspecified),-36.0
C[C@@H]1CN([C@H](C)CO)C(=O)Cc2cc(N(C)C)ccc2O[C@H]1CN(C)Cc1ccc(-c2ccccc2)cc1,-5.1[25 µM]
CC(=NNc1nc2ccccc2s1)c1ccncn1,63.5*
CCC(=O)Nc1cc(-c2nn(C)c(=O)c3ccccc23)ccc1N1CCCCC1,48.4*
CCCNC(=O)c1cc2c(c(-c3cccc(-c4cc5ccccc5o4)c3)n1)[C@H](CCO)N(C(=O)NC(C)C)C2,55.8*[25 µM]
O=C1CN(S(=O)(=O)Cc2ccccc2)C[C@@H]2[C@H](c3ccc(C#Cc4ccccc4)cc3)[C@H](CO)N12,27.8[25 µM]
CC(=NNC(=O)c1ccncc1)c1ccccc1O,-48.4
COc1cccc(NC(=O)N2C[C@@H](O)COC[C@@H]3O[C@H](CC(=O)N(C)C)CC[C@H]32)c1,-14.8[25 µM]
C[C@@H]1CCCCO[C@@H](CN(C)Cc2ccc(Cl)c(Cl)c2)[C@@H](C)CN([C@H](C)CO)C(=O)c2cc(NS(=O)(=O)c3cccs3)ccc2O1,29.9[25 µM]
SMILES,CD40 NFkB inh
CO[C@H]1CN(C)C(=O)c2ccc(NC(=O)Nc3c(C)noc3C)cc2OC[C@H](C)N(CCC(F)(F)F)C[C@@H]1C,-1.6[25 µM]
COCC#Cc1ccc([C@H]2[C@@H](CO)N3C(=O)CN(C(=O)C4CCCC4)C[C@H]23)cc1,-4.0
Cc1ccc(-c2ccc(C3[C@@H]4CN(S(=O)(=O)c5ccc(C)cc5)C[C@H]3N4)cc2)cc1 (stereo partly specified),25.3
CN(C)CC(=O)N1[C@H](C#N)[C@@H](c2ccccc2-c2ccccc2F)[C@H]1CO,-4.0[25 µM]
O=C(NC1CCCCC1)[C@H]1[C@H](CO)[C@H]2Cn3c(ccc(-c4ccccc4)c3=O)[C@@H]1N2,-3.7
CC(=O)N(C)C[C@@H]1Oc2ccc(NS(C)(=O)=O)cc2C(=O)N(C)C[C@H]1C,7.0
C[C@@H]1CN(C)C(=O)c2cccnc2O[C@@H]1CN(C)S(C)(=O)=O,-4.8
COc1ccc(NC(=O)N2C[C@@H]3N[C@H](C2)C3c2ccc(-c3cncnc3)cc2)cc1 (stereo partly specified),19.0
CC(=O)Nc1ncnc2c1c(-c1ccc(Cl)cc1)nn2C(C)(C)C,6.7
C[C@H](CO)N1C[C@H](C)[C@H](CN(C)S(=O)(=O)c2ccc(C#N)cc2)OCc2ccccc2-c2ccccc2C1=O,-6.5
COC(=O)c1nn(-c2ccc(-c3ccccc3)cc2)cc1O,70.5*
CCOC(=O)N1CCN(S(=O)(=O)c2ccc3c(c2)CCN3C(=O)C2CCC2)CC1,2.6
O=C(Nc1nc2ccc(F)cc2s1)C1CC(=O)N(c2ccc3c(c2)OCCO3)C1 (stereo unspecified),27.6
C/C=C/c1ccc([C@H]2[C@@H](CO)N(C(=O)CC)[C@@H]2CNCC2CCCC2)cc1,-1.3
O=C(Nc1ccccc1)NC1CC(C(=O)O)Nc2cc(Cl)cc(Cl)c21 (stereo unspecified),4.4[25 µM]
CC(S(=O)(=O)c1ccccc1)S(=O)(=O)c1ccccc1,6.0
C[C@H]1CN([C@@H](C)CO)C(=O)c2c(c3ccccc3n2C)-c2ccccc2CO[C@H]1CN(C)Cc1ccc(C(F)(F)F)cc1,4.5
COc1cccc(NC(=O)N2CC(=O)N3[C@H](C2)[C@H](c2ccc(C#CCC4CCCC4)cc2)[C@@H]3CO)c1,12.9[25 µM]
N#C[C@@H]1[C@@H](c2ccc(-c3cncnc3)cc2)[C@H](CO)N1C(=O)C1CCOCC1,-1.6
S=C(NCc1ccc(Cl)cc1)N1CCN(c2ccccn2)CC1,5.9
O=S(=O)(c1ccccc1)N1[C@@H]2CNC[C@H]1C2c1ccc(-c2cccc(F)c2)cc1 (stereo partly specified),-6.0
COc1cccc(S(=O)(=O)N(C)C[C@H]2OCc3ccccc3-c3c(n(C)c4ccccc34)C(=O)N([C@H](C)CO)C[C@@H]2C)c1,57.1*[25 µM]
Cc1noc(C)c1S(=O)(=O)N(C)C[C@@H]1Oc2ccc(NS(=O)(=O)c3ccc(Cl)cc3)cc2CC(=O)N([C@H](C)CO)C[C@H]1C,-4.8
COc1ccccc1N1CCN(c2ccc(S(=O)(=O)N3CCN(C)CC3)cn2)CC1,3.2
CCc1cnc(N2[C@H](C#N)[C@H](c3ccc(C#Cc4ccccc4F)cc3)[C@@H]2CO)s1,7.4[25 µM]
SMILES,CD40 NFkB inh
N#Cc1cccc(-c2ccc(C3[C@@H]4CN(C(=O)C5CCOCC5)C[C@H]3N4)cc2)c1 (stereo partly specified),0.3[25 µM]
C/C=C/c1ccc([C@@H]2[C@@H](CO)N3C(=O)CN(Cc4ccc(F)cc4)C[C@@H]23)cc1,-1.0[25 µM]
COc1ccc(CNC(=O)C[C@@H]2C[C@H]3c4cc(NC(=O)NC5CCCC5)ccc4O[C@H]3[C@@H](CO)O2)cc1,-2.3[25 µM]
Cc1c(CCOC(=O)CC23CC4CC(CC(C)(C4)C2)C3)sc[n+]1CC(=O)c1ccccc1,69.7*
COc1cc(C=CC(=O)c2cc(OC)c(OC)c(OC)c2)cc(OC)c1OC,65.0*
O=C1C(Br)=C(c2ccccc2)C(c2ccccc2)=C1c1ccccc1,82.0*
COc1cccc(S(=O)(=O)N(C)C[C@H]2OCc3ccccc3-c3c(n(C)c4ccccc34)C(=O)N([C@@H](C)CO)C[C@H]2C)c1,61.1*[25 µM]
NNC(=O)CCN1CCCCC1,6.0
OC[C@@H]1[C@@H](c2ccc(/C=C/c3ccccc3)cc2)[C@H]2CN(Cc3ccncc3)CCCCN12,-27.8[25 µM]
CCCN1[C@@H]2c3ccc(C4=CCCCC4)c(=O)n3C[C@H]1[C@H](CO)[C@H]2C(=O)Nc1ccccc1,5.5[25 µM]
CCOC(=O)c1c(-c2ccc(C)o2)csc1NC(=O)CN1CCCCC1,62.6*
C/C=C/c1ccc([C@@H]2[C@@H](CO)N(C(C)=O)[C@@H]2CN(CC)C(=O)CN(C)C)cc1,-0.6[25 µM]
CNC(=O)OCc1nc(SSC(C)(C)C)n(C)c1COC(=O)NC,96.1*
O=C(C[C@@H]1C=C[C@H](NC(=O)NC2CCCC2)[C@H](CO)O1)NCc1ccc(F)cc1,3.6
Nc1nc2ccccc2n1/N=C/c1ccc2c(c1)OCO2,-83.3
CN(C)C(=O)c1ccc(-c2ccc([C@H]3[C@H](CO)N4C(=O)CN(C(=O)CC5CC5)C[C@@H]34)cc2)cc1,-19.8[25 µM]

# Screens deposited in PubChem BioAssay by Broad Institute.
